Laboratory results as given in ChEMBL document CHEMBL3988442, “University of Dundee, Small-Polar-MMV Screening Library” (2021).
Out of some 66,000 compounds screened, about 960 (1.5%) showed an effect of 50% or more. Only a selection was taken, and strong results are over-represented in it overall.

Tested on: Trypanosoma brucei
Experiment: Trypanosoma brucei 72 hour study
Type: functional, organism-based
Set-up: scale not given: in the data most compounds retested in dose-response had high values

Row | Compound | Percent Effect (30.3 µM, […]) [%] | Percent Effect (30 µM, 30.03 µM) [%]
1 | COc1ccc(C)cc1CN(Cc1ncc(C)o1)C1CCN(C)C1 (stereo not drawn) |  | -50.91
2 | CN1CCCC[C@@H]2[C@H]1[C@@H](c1ccccc1)CCN2S(=O)(=O)N1CCCC1 | 98.76 | 
3 | Oc1ccc(-c2c(-c3ccccc3)ncn2C[C@H]2CCCN2)cc1 |  | 67.04
4 | CCO[C@@H]1CCN(c2ccc(C)nn2)[C@@H]1Cc1cnn(C)c1 | -24.65 | 
5 | O=C(O)c1cc(-c2ccc3c(c2)OCO3)cc(S(=O)(=O)NC2CC2)c1 |  | -10.73
6 | NC1(C(=O)NCC2CCCN(Cc3cccc4nonc34)C2)CCC1 (stereo not drawn) |  | 54.97
7 | Fc1cccc(CN2CCC3(CCCN3c3ncccn3)CC2)c1.O=C(O)C(F)(F)F | -16.3 | 
8 | CC(C)NC(=O)[C@H]1C[C@@H]2CN(C(=O)NCc3ccccc3)C[C@H]1O2 |  | 43.99
9 | O=C(Cn1ccc2c(Cl)cccc21)N[C@@H](C(=O)O)c1ccccc1 |  | 60.67
10 | O=C(O)C(F)(F)F.O=C(c1cscn1)N1CCC2(CN(Cc3ccsc3)C2)C1 |  | -41.53
11 | CCC1(O)CCCN(c2ncnc3c2c(C)nn3C)C1 (stereo not drawn) |  | 27.55
12 | O=C(c1cc2cc(I)ccc2[nH]1)N1CCC(Nc2cccnn2)CC1 | 85.16 | 
13 | Nc1ncc(-c2ccc(C(F)(F)F)cc2)c(C2CCCNC2)n1 (stereo not drawn) | 90.9 | 
14 | CN(C)[C@@H]1CN(C(=O)CCc2ccccc2)[C@@H]2CCCO[C@H]12.O=C(O)C(F)(F)F | -48.96 | 
15 | O=C(c1ccncc1)N1CCC(Oc2cccc(C(F)(F)F)c2)CC1 | 37.18 | 
16 | Cc1ccc(C(=O)N2C[C@H]3CCC[C@@]3(COc3ccccn3)C2)nc1.O=C(O)C(F)(F)F.O=C(O)C(F)(F)F |  | 43.42
17 | CN(C)CCNC(=O)C1Cc2nc(-c3ccsc3)sc2N1CC1CC1.O=C(O)C(F)(F)F (stereo not drawn) | 5.041 | 
18 | Cc1ccc(-c2nc(CN3C[C@@H](C)NC[C@@H]3C)c(C)o2)s1 | 11.25 | 
19 | CNC(=O)CN1CCOCC2(C1)CN(C(=O)C(C)C)CCO2.O=C(O)C(F)(F)F (stereo not drawn) |  | -6.033
20 | CNC(=O)CN1CCCC(Cc2ccccc2OC)C1 (stereo not drawn) | 99.76 | 
21 | CN(C)C[C@@H]1CCC[C@@H]2CN(c3ncccn3)C[C@@H]21.O=C(O)C(F)(F)F | -12.16 | 
22 | CN(Cc1cccnc1)[C@@H]1CN(C(=O)NC2CC2)[C@@H]2CCCO[C@H]12.O=C(O)C(F)(F)F.O=C(O)C(F)(F)F | -11.25 | 
23 | Nc1cc(-c2c[nH]nc2C2CCCCN2C(=O)C2CCCC2)ccn1 (stereo not drawn) | 11.59 | 
24 | CC(C)c1nn(C)cc1CNCc1cccnc1N(C)C.Cl |  | -46.74

Row | Compound | Percent Effect (30.3 µM, […]) [%] | Percent Effect (30 µM, 30.03 µM) [%]
25 | CN(C(=O)Cc1ccc(NC(=O)NC2CCC2)cc1)c1ccccc1 |  | -6.814
26 | COC(=O)c1ccc(N2CCN(C(=O)c3cnc(C)cn3)C(C)C2)cc1 (stereo not drawn) | 8.397 | 
27 | CC(=O)N1CCC(CCc2ccnc(Nc3ccccn3)c2)CC1 | 18.19 | 
28 | CC(O)(CNC(=O)c1cccnc1-n1cccn1)c1ccsc1 (stereo not drawn) |  | -28.28
29 | CO[C@H]1CN(C(C)C)C[C@@H]1NC(=O)Nc1cccc(SC)c1 |  | -47.34
30 | Cc1cc(N(C)CCN(C)C)n2nc(C)cc2n1 |  | -1.745
31 | CC(=O)NC1CCN(c2cc(C3CCNCC3)ccn2)CC1.Cl.Cl | -5.403 | 
32 | COc1cc(C)c(C)cc1S(=O)(=O)NCC(O)c1cccn1C (stereo not drawn) | 93.04 | 
33 | COc1ccnc(N2CCc3ccc(OC(F)F)cc3C2)n1 | 7.96 | 
34 | CC(C)c1nccc(CN(C)Cc2cnn(-c3ccccc3)c2)n1 |  | 6.527
35 | Cc1ccc(CN(Cc2cccnc2)C2CC(C)(C)NC(C)(C)C2)s1.O=C(O)CC(O)(CC(=O)O)C(=O)O | 78.89 | 
36 | Cc1ccc(C)c(-n2cc(CN3CCOCC3)c(-c3ccccc3)n2)c1 | 5.174 | 
37 | CSc1ccc(-c2nc(CN3CCC(NC(C)=O)CC3)c(C)o2)cc1 |  | 23.08
38 | Cc1ccc(C(=O)N2CCCCC2CNC(N)=O)cc1F (stereo not drawn) | 53.34 | 
39 | O=C(NCC1CCOC1)N1CCN(Cc2ccc3c(c2)CCO3)CC1 (stereo not drawn) |  | 54.6
40 | O=C(Cc1cccnc1)NC1COc2ccccc2C1=O (stereo not drawn) | -65.37 | 
41 | CC(C)NC(=O)N1CC(=O)c2sc(NC3CCCCC3)nc2C1 | -21.05 | 
42 | CC1c2ncc(COc3cccnc3)n2CCN1Cc1cnn(C)c1.O=C(O)C(F)(F)F.O=C(O)C(F)(F)F (stereo not drawn) | 2.727 | 
43 | Cc1nc(N(C)C)nc(C)c1NC(=O)c1ccccc1F |  | -23.68
44 | Cl.O=C(c1cc2c(s1)CCCC2)N1CCc2nc(C3CCCN3)ncc2C1 (stereo not drawn) | 6.632 | 
45 | CCOCc1cnc2n1CCN(C(=O)c1ccoc1C)C2C (stereo not drawn) | -34.9 | 
46 | Cc1nc(CN2CCC3(CCN(c4cnn(C)c4)C3=O)C2)cs1.O=C(O)C(F)(F)F (stereo not drawn) | -7.553 | 
47 | COCC(=O)N1CCCC(COc2ccccc2C)C1 (stereo not drawn) |  | -51.53
48 | CCc1nnsc1C(=O)N1CCCC(n2ccnc2C(C)C)C1 (stereo not drawn) | -10.58 | 
